Results from PMC7862700, “An all-to-all approach to the identification of sequence-specific readers for epigenetic DNA modifications on cytosine”.

target: T1, GABPA (Homo sapiens, UniProt Q06546 1-454); test: DAPPL (digital affinity profiling via proximity ligation, sequencing); 10 mM Tris-HCl pH 7.5, 50 mM NaCl, 1 mM DTT, 4% glycerol, room temperature, 30 min; GST-TFs on glutathione beads, 16-mer random dsDNA library, 0.1% formaldehyde crosslink after washing; high values mean tight binding; details: protein: recombinant; tags: N-terminal GST; dsDNA, one strand shown
T1 sequence: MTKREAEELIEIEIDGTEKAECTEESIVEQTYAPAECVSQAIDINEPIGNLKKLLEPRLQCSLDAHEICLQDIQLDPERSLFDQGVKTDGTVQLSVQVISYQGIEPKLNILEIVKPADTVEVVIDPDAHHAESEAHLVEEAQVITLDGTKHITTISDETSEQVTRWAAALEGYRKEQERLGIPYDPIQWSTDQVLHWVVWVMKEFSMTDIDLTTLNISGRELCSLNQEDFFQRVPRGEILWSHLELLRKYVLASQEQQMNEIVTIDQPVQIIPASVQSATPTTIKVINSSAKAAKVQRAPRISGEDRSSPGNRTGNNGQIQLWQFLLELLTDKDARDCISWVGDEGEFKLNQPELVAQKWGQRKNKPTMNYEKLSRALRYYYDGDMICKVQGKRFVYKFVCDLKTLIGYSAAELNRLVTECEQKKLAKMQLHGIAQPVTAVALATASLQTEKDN
Procedure, shortened: (§1)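 In yeast, human transcription factors were expressed with a GST fusion, then pulled down on glutathione beads and given DNA barcodes. Pooled with a tag-only sample, they were exposed to 200 nmole of a 16-mer random double-stranded DNA library (Tris/NaCl/DTT/glycerol buffer, room temperature, 30 min), washed, crosslinked with 0.1% formaldehyde, proximity-ligated using BsaI/T4 ligase for 1 h at 37 °C, PCR-amplified and read on an Illumina NextSeq500. Each hexamer's frequency of reads for a factor, divided by the matching frequency for the tag-only sample, gives the binding signal.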

Row | Sequence | binding signal
1 | AGCTTG | 1.02 fold enrichment (6-mer frequency, TF over GST control)
2 | CCAAAG | 1.01 fold enrichment (6-mer frequency, TF over GST control)
3 | GTCTGC | 1.01 fold enrichment (6-mer frequency, TF over GST control)

target: T2, EHF (Homo sapiens, UniProt Q9NZC4 1-300); test: as above; details: protein: recombinant; tags: N-terminal GST; dsDNA, one strand shown
T2 sequence: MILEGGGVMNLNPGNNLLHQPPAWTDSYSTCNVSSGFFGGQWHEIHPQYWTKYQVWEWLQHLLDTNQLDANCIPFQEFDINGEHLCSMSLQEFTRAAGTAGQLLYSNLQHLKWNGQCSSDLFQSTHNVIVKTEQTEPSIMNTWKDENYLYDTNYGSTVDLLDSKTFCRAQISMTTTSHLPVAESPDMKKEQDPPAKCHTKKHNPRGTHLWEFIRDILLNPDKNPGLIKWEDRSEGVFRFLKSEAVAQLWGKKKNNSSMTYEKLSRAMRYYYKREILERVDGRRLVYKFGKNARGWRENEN
Procedure, shortened: as §1

Row | Sequence | binding signal
4 | ACAAGG | 1.04 fold enrichment (6-mer frequency, TF over GST control)
5 | CAACAG | 1 fold enrichment (6-mer frequency, TF over GST control)
6 | GGATGA | 1 fold enrichment (6-mer frequency, TF over GST control)
7 | GAGCTA | 1 fold enrichment (6-mer frequency, TF over GST control)
8 | TGTCGC | 1.03 fold enrichment (6-mer frequency, TF over GST control)

target: SPI1 (Homo sapiens, UniProt P17947 1-270); test: as above; details: protein: recombinant; tags: N-terminal GST; dsDNA, one strand shown
Procedure, shortened: as §1

Row | Sequence | binding signal
9 | GTGCAC | 1.07 fold enrichment (6-mer frequency, TF over GST control)
10 | GTGTAA | 1.04 fold enrichment (6-mer frequency, TF over GST control)
11 | AGTACG | 1.02 fold enrichment (6-mer frequency, TF over GST control)
12 | TGTCGC | 1.02 fold enrichment (6-mer frequency, TF over GST control)
13 | AAGGGA | 1.07 fold enrichment (6-mer frequency, TF over GST control)
14 | AGTCTT | 1.03 fold enrichment (6-mer frequency, TF over GST control)

target: T3, ELK3 (Homo sapiens, UniProt P41970 1-407); test: as above; details: protein: recombinant; tags: N-terminal GST; dsDNA, one strand shown
T3 sequence: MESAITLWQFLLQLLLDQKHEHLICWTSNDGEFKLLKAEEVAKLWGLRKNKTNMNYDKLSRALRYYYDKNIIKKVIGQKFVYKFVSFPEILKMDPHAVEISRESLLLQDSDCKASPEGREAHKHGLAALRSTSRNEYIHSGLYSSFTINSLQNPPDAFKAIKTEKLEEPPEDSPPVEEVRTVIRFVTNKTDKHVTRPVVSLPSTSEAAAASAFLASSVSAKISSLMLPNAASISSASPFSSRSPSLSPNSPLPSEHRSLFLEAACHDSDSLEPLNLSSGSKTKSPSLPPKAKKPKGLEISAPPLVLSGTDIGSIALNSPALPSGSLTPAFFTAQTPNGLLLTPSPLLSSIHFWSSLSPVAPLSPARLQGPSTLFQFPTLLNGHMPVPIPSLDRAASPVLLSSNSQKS
Procedure, shortened: as §1

Row | Sequence | binding signal
15 | AGTTAT | 1 fold enrichment (6-mer frequency, TF over GST control)
16 | ACAAGG | 1.02 fold enrichment (6-mer frequency, TF over GST control)
17 | GATTGG | 1.01 fold enrichment (6-mer frequency, TF over GST control)
18 | CAACAG | 1.01 fold enrichment (6-mer frequency, TF over GST control)

target: T4, ELF3 (Homo sapiens, UniProt P78545 1-371); test: as above; details: protein: recombinant; tags: N-terminal GST; dsDNA, one strand shown
T4 sequence: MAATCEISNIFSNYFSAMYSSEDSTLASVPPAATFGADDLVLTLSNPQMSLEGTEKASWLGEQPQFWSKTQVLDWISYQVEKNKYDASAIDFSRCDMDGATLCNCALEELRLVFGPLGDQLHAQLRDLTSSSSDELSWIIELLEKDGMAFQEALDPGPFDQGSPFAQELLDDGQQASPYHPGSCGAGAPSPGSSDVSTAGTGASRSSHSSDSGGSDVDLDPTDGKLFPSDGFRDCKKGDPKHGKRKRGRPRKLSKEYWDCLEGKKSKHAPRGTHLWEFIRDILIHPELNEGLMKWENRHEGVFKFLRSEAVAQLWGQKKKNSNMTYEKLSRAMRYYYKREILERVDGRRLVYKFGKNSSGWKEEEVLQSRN
Procedure, shortened: as §1

Row | Sequence | binding signal
19 | AGTTAT | 1.08 fold enrichment (6-mer frequency, TF over GST control)
20 | GGTTGT | 1.06 fold enrichment (6-mer frequency, TF over GST control)
21 | ACAAGG | 1.09 fold enrichment (6-mer frequency, TF over GST control)
22 | GTGCAC | 1.02 fold enrichment (6-mer frequency, TF over GST control)
23 | CAACAG | 1.03 fold enrichment (6-mer frequency, TF over GST control)
24 | GAAAGG | 1.03 fold enrichment (6-mer frequency, TF over GST control)
25 | GTGTAA | 1.11 fold enrichment (6-mer frequency, TF over GST control)
26 | AGTACG | 1.01 fold enrichment (6-mer frequency, TF over GST control)
27 | GAGCTA | 1.02 fold enrichment (6-mer frequency, TF over GST control)
28 | TGTCGC | 1.08 fold enrichment (6-mer frequency, TF over GST control)
29 | ACCGGT | 1.01 fold enrichment (6-mer frequency, TF over GST control)
30 | AAGGGA | 1.03 fold enrichment (6-mer frequency, TF over GST control)
31 | TGACAG | 1.09 fold enrichment (6-mer frequency, TF over GST control)
32 | TACGGG | 1.01 fold enrichment (6-mer frequency, TF over GST control)
33 | CGCGGA | 1.07 fold enrichment (6-mer frequency, TF over GST control)

target: CRX (Homo sapiens, UniProt O43186 1-299); test: as above; details: protein: recombinant; tags: N-terminal GST; dsDNA, one strand shown
Sequence (O43186 whole entry): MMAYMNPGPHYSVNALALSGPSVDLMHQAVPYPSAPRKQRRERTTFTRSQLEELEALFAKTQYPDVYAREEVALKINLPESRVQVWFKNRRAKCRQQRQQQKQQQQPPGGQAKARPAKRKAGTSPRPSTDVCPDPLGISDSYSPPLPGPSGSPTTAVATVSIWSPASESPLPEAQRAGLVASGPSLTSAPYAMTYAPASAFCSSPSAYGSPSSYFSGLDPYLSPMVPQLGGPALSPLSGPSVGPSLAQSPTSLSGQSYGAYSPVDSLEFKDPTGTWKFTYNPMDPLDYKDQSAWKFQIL
Procedure, shortened: as §1

Row | Sequence | binding signal
34 | TATCGG | 1.1 fold enrichment (6-mer frequency, TF over GST control)
35 | GCATAA | 1.15 fold enrichment (6-mer frequency, TF over GST control)
36 | GGGGAT | 1.21 fold enrichment (6-mer frequency, TF over GST control)
37 | AGCTTG | 1.04 fold enrichment (6-mer frequency, TF over GST control)
38 | GGGATA | 1.04 fold enrichment (6-mer frequency, TF over GST control)
39 | GATTGG | 1.01 fold enrichment (6-mer frequency, TF over GST control)
40 | CCAAAG | 1.05 fold enrichment (6-mer frequency, TF over GST control)
